We go through seven compounds from PubChem BioAssay (EPA / NIEHS).

Read-out in assay [1]: Human Leukocyte Antigen - DR isotype (HLADR), HLA-DRA (gene 3122)
Description: BSK_BE3C_HLADR: BioMAP Diversity Plus: BE3C Assay for Human Leukocyte Antigen - DR isotype (HLADR) Biomarker Activity (AID 2283032). The conditions noted are these: primary human bronchial epithelial cells; actives raise or lower the signal. Summed up:
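Cell-surface HLA-DR ELISA readout at 24 h after dosing in the BE3C primary human lung bronchial epithelial system; gain or loss of signal against DMSO, with parallel sulforhodamine B staining of total protein for overt cytotoxicity.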

Read-out in assay [2]: Vascular cell adhesion molecule 1 (VCAM1), VCAM1 (gene 7412)
The assay is described as follows: BSK_4H_VCAM1: BioMAP Diversity Plus: 4H Assay for Vascular cell adhesion molecule 1 (VCAM1) Biomarker Activity (AID 2283033).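 For outcome: cell-surface VCAM-1 protein measured by ELISA.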 The conditions noted are these: primary human endothelial cells (HUVEC); actives raise or lower the signal. Summed up: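 VCAM-1 ELISA read 24 h after chemical dosing of HUVEC in the BioMAP 4H system, with gain or loss of signal fitted relative to DMSO. Parallel SRB staining (560 nm) checked overt cytotoxicity.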

Read-out in assay [3]: Interferon-gamma inducible Protein 10 (IP10), CXCL10 (gene 3627)
Description: BSK_BE3C_IP10: BioMAP Diversity Plus: BE3C Assay for Interferon-gamma inducible Protein 10 (IP10) Biomarker Activity (AID 2283034). The conditions noted are these: primary human bronchial epithelial cells; actives raise or lower the signal. Summed up: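 IP-10 quantified by ELISA in human primary bronchial epithelial cell cultures at 24 hours post-dosing. Gain or loss of signal fitted relative to DMSO; parallel SRB staining assessed overt cytotoxicity.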

Read-out in assay [4]: Monokine induced gamma interferon (MIG), CXCL9 (gene 4283)
Description: BSK_BE3C_MIG: BioMAP Diversity Plus: BE3C Assay for Monokine induced gamma interferon (MIG) Biomarker Activity (AID 2283035). As to conditions: primary human bronchial epithelial cells; actives raise or lower the signal. In short, it runs like this: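 Dose cells (human primary bronchial epithelial), incubate 24 h, quantify MIG by ELISA, then fit concentration–response in both directions relative to DMSO control.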

Read-out in assay [5]: Transforming growth factor beta 1 (TGFb1), TGFB1 (gene 7040)
The assay is described as follows: BSK_BE3C_TGFb1: BioMAP Diversity Plus: BE3C Assay for Transforming growth factor beta 1 (TGFb1) Biomarker Activity (AID 2283036;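 for outcome: TGF-b1 protein level measured by ELISA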). As to conditions: primary human bronchial epithelial cells; actives raise or lower the signal. In short, it runs like this: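 ELISA readout of TGF-b1 from human lung bronchial epithelial primary cells, taken 24 h post-treatment. Gain or loss of signal fitted relative to DMSO baseline, with parallel SRB staining for overt cytotoxicity.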

Read-out in assay [6]: urokinase plasminogen activator (uPA), PLAU (gene 5328)
The assay is described as follows: BSK_BE3C_uPA: BioMAP Diversity Plus: BE3C Assay for urokinase plasminogen activator (uPA) Biomarker Activity (AID 2283038).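 For outcome: uPA protein level quantified by ELISA in cell cultures; uPA read one day after compound addition.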 As to conditions: primary human bronchial epithelial cells; actives raise or lower the signal. In short, it runs like this: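 ELISA read-out of uPA in human lung primary bronchial epithelial cultures, 24 h post-dosing. Gain or loss of signal fitted bidirectionally relative to DMSO baseline; cytotoxicity checked in parallel cultures via SRB total protein stain.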

Read-out in assay [7]: Interleukin-6 (IL6), IL6 (gene 3569)
The assay is described as follows: BSK_CASM3C_IL6: BioMAP Diversity Plus: CASM3C Assay for Interleukin-6 (IL6) Biomarker Activity for (AID 2283040). The conditions noted are these: primary human coronary artery smooth muscle cells; actives raise or lower the signal.

Read-out in assay [8]: Tissue plasminogen activator (tPA), PLAT (gene 5327)
Description: BSK_BE3C_tPA: BioMAP Diversity Plus: BE3C Assay for Tissue plasminogen activator (tPA) Biomarker Activity (AID 2283041).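 For outcome: tPA level quantified by ELISA one day after compound addition.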 As to conditions: primary human bronchial epithelial cells; actives raise or lower the signal. In short, it runs like this: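 tPA measured by ELISA 24 h after dosing human primary bronchial epithelial cells (BE3C system). Changes in either direction were fitted against DMSO. Parallel cultures were stained with SRB to flag overt cytotoxicity.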

Read-out in assay [9]: Interleukin-8 (IL8), CXCL8 (gene 3576)
Description: BSK_CASM3C_IL8: BioMAP Diversity Plus: CASM3C Assay for Interleukin-8 (IL8) Biomarker Activity (AID 2283042).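 Note: IL-8 protein level quantified by ELISA.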 The conditions noted are these: primary human coronary artery smooth muscle cells; actives raise or lower the signal.

Read-out in assay [10]: Human Leukocyte Antigen - DR isotype (HLADR), HLA-DRA (gene 3122)
The assay is described as follows: BSK_CASM3C_HLADR: BioMAP Diversity Plus: CASM3C Assay for Human Leukocyte Antigen - DR isotype (HLADR) Biomarker Activity (AID 2283043).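 Note: cell-surface HLA-DR protein level quantified by ELISA.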 As to conditions: primary human coronary artery smooth muscle cells; actives raise or lower the signal.

Read-out in assay [11]: Macrophage colony-stimulating factor (MCSF), CSF1 (gene 1435)
Description: BSK_CASM3C_MCSF: BioMAP Diversity Plus: CASM3C Assay for Macrophage colony-stimulating factor (MCSF) Biomarker Activity (AID 2283044).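 Note: M-CSF protein amount quantified by ELISA after 24 h exposure.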 As to conditions: primary human coronary artery smooth muscle cells; actives raise or lower the signal.

Read-out in assay [12]: Low-density lipoprotein receptor (LDLR), LDLR (gene 3949)
The assay is described as follows: BSK_CASM3C_LDLR: BioMAP Diversity Plus: CASM3C Assay for Low-density lipoprotein receptor (LDLR) Biomarker Activity (AID 2283045).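 Note: LDLR protein level on the cell surface quantified by ELISA.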 As to conditions: primary human coronary artery smooth muscle cells; actives raise or lower the signal.

Read-out in assay [13]: Monocyte Chemoattractant Protein-1 (MCP1), CCL2 (gene 6347)
The assay is described as follows: BSK_CASM3C_MCP1: BioMAP Diversity Plus: CASM3C Assay for Monocyte Chemoattractant Protein-1 (MCP1) Biomarker Activity (AID 2283046).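 Note: MCP-1 level quantified by ELISA 24 h after dosing.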 The conditions noted are these: primary human coronary artery smooth muscle cells; actives raise or lower the signal.

The nature of assay [14]: BSK_CASM3C_Proliferation: Cell Proliferation Assessment in the BioMAP Diversity Plus: CASM3C Assay (AID 2283047).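 Note: sulforhodamine B total protein stain as relative cell number at 560 nm; sub-confluent cells exposed 48 h before staining; fitted both ways against DMSO so gain or loss of cell number.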 As to conditions: primary human coronary artery smooth muscle cells.
Read-out in assay [15]: Monokine induced gamma interferon (MIG), CXCL9 (gene 4283)
Description: BSK_CASM3C_MIG: BioMAP Diversity Plus: CASM3C Assay for Monokine induced gamma interferon (MIG) Biomarker Activity (AID 2283048).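 Note: MIG protein level measured by ELISA.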 The conditions noted are these: primary human coronary artery smooth muscle cells; actives raise or lower the signal.

Read-out in assay [16]: serum amyloid A (SAA), SAA1 (gene 6288)
The assay is described as follows: BSK_CASM3C_SAA: BioMAP Diversity Plus: CASM3C Assay for serum amyloid A (SAA) Biomarker Activity (AID 2283049).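 Note: SAA protein level quantified by ELISA.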 The conditions noted are these: primary human coronary artery smooth muscle cells; actives raise or lower the signal.

Assay [17] can be described thus: BSK_CASM3C_SRB: Viability Assessment in the BioMAP Diversity Plus: CASM3C Assay (AID 2283050). The conditions noted are these: primary human coronary artery smooth muscle cells.
Read-out in assay [18]: Thrombomodulin, THBD (gene 7056)
Description: BSK_CASM3C_Thrombomodulin: BioMAP Diversity Plus: CASM3C Assay for Thrombomodulin Biomarker Activity (AID 2283051).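 Note: thrombomodulin protein level measured by ELISA 24 h after dosing.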 The conditions noted are these: primary human coronary artery smooth muscle cells; actives raise or lower the signal.

Read-out in assay [19]: Urokinase-type plasminogen activator receptor (uPAR), PLAUR (gene 5329)
The assay is described as follows: BSK_BE3C_uPAR: BioMAP Diversity Plus: BE3C Assay for Urokinase-type plasminogen activator receptor (uPAR) Biomarker Activity (AID 2283039).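 For outcome: cells exposed to compound for one day before measurement.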 As to conditions: primary human bronchial epithelial cells; actives raise or lower the signal. Summed up: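 uPAR levels were measured by ELISA after 24 h compound treatment of primary human bronchial epithelial cells, fitted in both directions relative to DMSO. Parallel SRB staining served as the cytotoxicity read-out.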

Read-out in assay [20]: Plasminogen activator inhibitor-1 (PAI1), SERPINE1 (gene 5054)
The assay is described as follows: BSK_BE3C_PAI1: BioMAP Diversity Plus: BE3C Assay for Plasminogen activator inhibitor-1 (PAI1) Biomarker Activity (AID 2283037). As to conditions: primary human bronchial epithelial cells; actives raise or lower the signal. In short, it runs like this: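 PAI-1 was measured by ELISA in human primary bronchial epithelial cultures 24 h after chemical dosing, with cytotoxicity checked by SRB total-protein staining in parallel cultures. Activity was fitted in both directions relative to DMSO.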

The source made the active and inactive calls. Rule for the calls: active = hit-call score of the fitted dose curve at least 0.9, where 1 is the maximum; inactive = score below 0.9.

As for `CCN(C(=O)c1cc(C)cc(OC[C@H](C)Nc2ccncc2)c1)C(C)C`, the outcome in assay [1], in [2], in assay [3], in assay [4], in assay [5] and in assay [6] was inactive. Besides, the result in [7], in [8], in assay [9], in [10], in assay [11] and in assay [12] was inactive. The result in assay [13], in [14], in assay [15], in [16], in assay [17] and in assay [18] was inactive.
On to `CC(C)(O)c1coc(S(=O)(=O)NC(=O)Nc2c3c(cc4c2CCC4)CCC3)c1`, for which the result in assay [1], in assay [2], in assay [3], in assay [4], in [5] and in [6] was inactive. Moreover, the outcome in [19], in assay [7], in assay [8], in assay [9], in assay [10] and in assay [11] was inactive. Also, the result in assay [12], in assay [13], in assay [14], in assay [15], in assay [16] and in [17] was inactive. For the same compound, the result in [18] was inactive.
For `CC[C@H](C)C(=O)O[C@H]1C[C@@H](C)C=C2C=C[C@H](C)[C@H](CC[C@@H]3C[C@@H](O)CC(=O)O3)[C@H]21`, the AC50 in assay [1] is 35.9 µM (active); in assay [3], 36.3 µM (active); in assay [4], 36.1 µM (active); in assay [5] it was 34 µM (active); in assay [20] it was 28.8 µM (active); in assay [6], 32.1 µM (active). For the same compound, the AC50 is 30.9 µM (active) in assay [19]; 25.6 µM (active) in assay [8]; 19.9 µM (active) in [10]; 19.9 µM (active) in [13]; 6.08 µM (active) in [14]; 0.147 µM (active) in [18]. Also, the result in [7], in assay [9], in assay [11], in assay [12], in assay [15] and in [16] was inactive. Besides, the result in assay [17] was inactive.
Take `CCC(C)(C)C(=O)O[C@H]1C[C@@H](C)C=C2C=C[C@H](C)[C@H](CC[C@@H]3C[C@@H](O)CC(=O)O3)[C@H]21`: the half-maximal activity concentration (AC50) in assay [1] was 30.8 µM (active); in assay [2], 29.9 µM (active); in assay [3], 34.1 µM (active); in assay [4] it was 36.7 µM (active); in [5] it was 27.1 µM (active); in [8], 5.4 µM (active). For the same compound, the concentration at half-maximal activity (AC50) in assay [9] is 34.2 µM (active); in assay [10], 20 µM (active); in assay [11] it was 20 µM (active); in assay [12], 20 µM (active); in [13], 32.3 µM (active); in assay [14], 2.18 µM (active). Besides, the concentration at half-maximal activity (AC50) in assay [17] is 18.3 µM (active); in [18], 0.336 µM (active). Besides, the result in assay [7], in [15] and in [16] was inactive.
`CC(C)=CCCC(C)CCO` (centres undefined): the result in [1], in assay [2], in assay [3], in [4], in assay [5] and in [6] was inactive. For the same compound, the result in [19], in assay [7], in assay [8], in assay [9], in assay [10] and in assay [11] was inactive. Moreover, the outcome in assay [12], in [13], in assay [14], in assay [15], in assay [16] and in assay [17] was inactive. Besides, the result in [18] was inactive.
As for `O=C(O)c1cccc(N(Cc2cccnc2)c2ccc(OC(F)F)c(OC(F)F)c2)c1`, the outcome in [1], in assay [2], in [4], in [5], in assay [6] and in [7] was inactive. Also, the result in [8], in assay [9], in [12], in assay [13], in assay [15] and in assay [16] was inactive. The outcome in assay [17] and in [18] was inactive. Besides, the AC50 in [3] was 32.8 µM (active); in assay [10], 8.72 µM (active); in [11], 11.7 µM (active); in [14], 6.98 µM (active).
With `C1=CCCC=CCCC=CCC1`, the result in assay [1], in assay [2], in assay [3], in assay [4], in [5] and in assay [6] was inactive. The outcome in assay [19], in assay [7], in [8], in [9], in assay [10] and in assay [11] was inactive. For the same compound, the outcome in assay [12], in [13], in [14], in [15], in [16] and in assay [17] was inactive. Also, the result in assay [18] was inactive.

The AC50 is the concentration at which the activity in the assay is half-maximal.
